For test [1], the target named is Albumin (Bos taurus) (UniProt P02769). In words: bovine serum albumin binders on microarray, profiling panel, artefact control for SMM control protein annotation, biochemical, small-molecule microarray, Alexa647 label, 635/667 nm fluorescence (AID 1118).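 Note: score merges 667 nm emission intensity and signal-to-noise per printed compound spot.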 The following applies: BSA-A647 binding, fluorescence 635 nm, higher = more signal.
Test [2] can be described thus: small-molecule microarray binders of probe aXIP, primary screen, biochemical, NeuroSMM set, 635/667 nm fluorescence (AID 1119).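 Note: probe is the protein aXip251-270 applied at 1 µg/mL to compound-printed slides; binding of probe to printed compounds measured as 667 nm fluorescence plus signal to noise.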 The note with it: higher = more signal, called active from +8 up or from −8 down.
Test [3] can be described thus: small-molecule binders of probe aNOTCH3, primary screen, biochemical, small-molecule microarray, 635/667 nm fluorescence (AID 1120).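 Note: probe is a biotin-tagged antibody raised against NOTCH3 rather than NOTCH3 protein; score merges spot fluorescence near 667 nm with spot signal to noise.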 The note with it: higher = more signal.
Test [4] in a line: small-molecule binders of probe aNOTCH2, primary screen, biochemical, small-molecule microarray, 635/667 nm fluorescence (AID 1121).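 Note: score merges feature fluorescence read at 667 nm with its signal to noise.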 The following applies: higher = more signal.
For test [5], the target named is Carbonic anhydrase 2 (Homo sapiens) (UniProt P00918). In words: CAII small-molecule binders, profiling panel, biochemical, small-molecule microarray, Alexa647-labelled CAII (AID 1122). The following applies: CAII-A647 binding fluorescence, higher = more signal.
Test [6] is described as follows: COS7 lysate on small-molecule microarray, probe aHis, 635 nm (AID 1123).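 Note: z-score combines 667nm fluorescence intensity with signal-to-noise per printed compound spot.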 The note with it: COS7 cell lysate, fluorescence, higher = more signal.
Test [7] is described as follows: compound binding in COS7 lysate, probe aLAP1, primary screen, cell lysate, small-molecule microarray (AID 1124).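 Note: lysate comes from COS7 cells expressing LAP1 and is applied at 0.3 µg/mL; score merges spot fluorescence near 667 nm with signal-to-noise over triplicate slides.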 The following applies: probe aLAP1, fluorescence, higher = more signal.
For test [8], the system named is Sam68 (KHDRBS1). In words: Sam68 small-molecule binders, primary screen, biochemical, small-molecule microarray, 635 nm fluorescence (AID 1125).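 Note: score merges 667 nm channel intensity with signal to noise over triplicate slides.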 The note with it: small-molecule microarray binding, higher = more signal.
The test system of test [9] is Chordin-like protein 2 (CHRDL2). In words: CHRDL2 small-molecule binders, primary screen, biochemical, small-molecule microarray, 635 nm fluorescence (AID 1126).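 Note: printed compound slides probed with Chrdl2 protein at 4 µg/mL for 1 h at 4 C; score merges 667 nm emission intensity with signal to noise over three replicate slides.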 The following applies: small-molecule microarray binding, fluorescence 635 nm; higher = more signal.
Test [10] has as its target Concanavalin-A (Canavalia ensiformis) (UniProt P02866). Briefly: ConA small-molecule binders, primary screen, artefact control for SMM control protein annotation, biochemical, small-molecule microarray, Alexa647 label, 635 nm (AID 1127).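 Note: z combines 667 nm emission intensity with signal-to-noise across three replicate slides.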 The following applies: ConA-A647 binding fluorescence, higher = more signal.

Active and inactive are the calls of the source.

Sequence of Albumin (Bos taurus) (P02769 whole entry, looked up): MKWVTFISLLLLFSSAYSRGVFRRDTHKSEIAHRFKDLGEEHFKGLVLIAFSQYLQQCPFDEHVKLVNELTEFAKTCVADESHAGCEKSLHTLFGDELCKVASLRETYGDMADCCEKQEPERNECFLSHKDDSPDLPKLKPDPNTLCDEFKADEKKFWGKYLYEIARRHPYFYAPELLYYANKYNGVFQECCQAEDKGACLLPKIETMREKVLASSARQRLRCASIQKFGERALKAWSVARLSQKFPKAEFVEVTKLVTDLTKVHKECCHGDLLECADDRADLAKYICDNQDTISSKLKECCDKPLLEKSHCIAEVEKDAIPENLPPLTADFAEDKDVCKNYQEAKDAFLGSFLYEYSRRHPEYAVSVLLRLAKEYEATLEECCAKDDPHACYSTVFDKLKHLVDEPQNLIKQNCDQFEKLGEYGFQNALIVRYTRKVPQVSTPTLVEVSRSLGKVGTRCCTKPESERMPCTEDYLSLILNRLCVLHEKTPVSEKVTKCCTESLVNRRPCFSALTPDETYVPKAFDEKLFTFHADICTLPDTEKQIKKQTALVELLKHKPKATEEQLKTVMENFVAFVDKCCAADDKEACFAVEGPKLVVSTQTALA
Sequence of Concanavalin-A (Canavalia ensiformis) (P02866 whole entry, looked up): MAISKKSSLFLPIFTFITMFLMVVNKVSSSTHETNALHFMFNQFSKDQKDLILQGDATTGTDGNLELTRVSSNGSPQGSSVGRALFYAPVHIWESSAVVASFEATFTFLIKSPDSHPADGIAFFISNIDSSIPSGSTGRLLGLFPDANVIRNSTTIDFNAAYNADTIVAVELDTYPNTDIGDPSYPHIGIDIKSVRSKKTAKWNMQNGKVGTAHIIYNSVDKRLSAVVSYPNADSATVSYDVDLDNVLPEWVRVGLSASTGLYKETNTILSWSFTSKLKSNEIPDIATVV

As to `C=CCC(OC(C)=O)[C@@H]1[C@@H](N(Cc2cc3ccccc3o2)C(=O)c2ccc(C)cc2)c2cc(OCCCO)ccc2N1C(=O)Cc1ccc2ccccc2c1` (stereo not given in full), the composite z-score is 0.324 in test [1]; 0.0311 in [3]; -0.0077 in test [4]; -0.138 in test [5]; 0.0465 in test [6]; -0.057 in [7]. The composite z-score was -0.366 in test [8], 0.208 in test [9] and -1.56 in test [10]. Moreover, the composite Z-score in [2] was 0.0991 (inactive).

As to `C=CC[C@@]1(C(=O)O)N=C(c2ccc(OCCCO)cc2)O[C@@H]1c1ccccc1`, the composite z-score in test [1] was 0.771; in [3], -0.293; in [4], 0.247; in [5], 0.527; in [6], 2.71; in test [7], 0.724. The results for the composite z-score in test [8], in test [9] and in [10] were 0.732, -0.713 and -0.587, respectively. Moreover, the composite Z-score in test [2] is 1.76 (inactive).

Take `O=c1cccc(-c2cccc(Cl)c2)o1`: the composite z-score was 0.271 in test [1]; -0.0164 in test [3]; -0.161 in [4]; -0.0655 in [5]; 0.043 in [6]; 0.275 in [7]. Moreover, the composite z-score is 0.159 in test [8], 0.0809 in test [9] and 0.164 in test [10]. The composite Z-score in test [2] was 1.25 (inactive).

On to `O=C1NC(=O)C2C1C=CC(C(O)c1c(F)cccc1Cl)N2Nc1ccccn1` (stereo not given), for which the composite z-score in [1] was 0.179; in test [3] it was -0.0009; in test [4] it was 0.0203; in [5] it was 0.805; in test [6], -0.42; in [7], 1. Also, the values for the composite z-score in [8], in test [9] and in test [10] were 0.0076, 0.676 and -0.453, respectively. For the same molecule, the composite Z-score in [2] was -0.527 (inactive).

Regarding `O=C1C[C@@](C(=O)NCC(F)(F)F)(c2ccc([N+](=O)[O-])cc2)[C@@H](c2ccc(CO)cc2)N1C1CCCCC1`, the composite z-score in test [1] came out at 0.52; in [3], 0.0488; in test [4], 0.0257; in test [5], 0.685; in test [6], 3.17; in test [7] it was 1.21. Further, the values for the composite z-score in test [8], in test [9] and in test [10] were 1.29, 0.489 and 1.15, respectively. Further, the composite Z-score in test [2] is 0.391 (inactive).

`COc1ccc([Si](C)(C)[C@@H]2[C@@H](CCn3cc([C@H](O)c4ccccc4)nn3)O[C@]3(C(=O)N(Cc4ccc(N5CCOC5=O)cc4)c4ccccc43)[C@H]2C)cc1`: the composite z-score in test [1] is 0.579; in test [3], 0.165; in test [4], -0.0502; in test [5], 0.0584; in [6], 0.617; in test [7], 0.664. Besides, the composite z-score worked out at 1.09 in [8], 1.03 in [9] and 0.853 in test [10]. Besides, the composite Z-score in test [2] was 0.0409 (inactive).

In the case of `CC(CO)N1C(=O)[C@@H]2C3C(=O)OCCC/C=C\[C@H]3OC23C=CCN(Cn2nnc4ccccc42)C(=O)[C@@H]13` (stereo not given in full), the composite z-score in test [1] was 0.717; in test [3], -0.192; in [4], -0.14; in [5] it was 0.869; in test [6], -0.202; in [7] it was -0.237. For the same molecule, the composite z-score in test [8] was -1.07; in test [9], 0.034; in [10], -1.01. Further, the composite Z-score in test [2] is 0.323 (inactive).

With `Cc1ccc(C(C)CC(O)C2C=CC3C(=O)N(c4ccccc4)C(=O)C3N2Nc2ccc(C(C)C)cc2)o1` (stereo not given), the composite z-score worked out at 0.935 in test [1]; 0.126 in test [3]; 0.299 in test [4]; 0.541 in test [5]; 1.33 in test [6]; 0.835 in [7]. In addition, the figures for the composite z-score in test [8], in test [9] and in [10] were 1.28, -0.527 and 1.15, respectively. Moreover, the composite Z-score in test [2] is -0.263 (inactive).

Turning to `C=CCN1C(=O)[C@@]2(CCC(=O)OC(C)(C)C)N=C(c3ccc(OCCCO)cc3)O[C@H]2c2ccccc21`, the composite z-score in test [1] amounted to 0.71; in test [3] it was 0.108; in test [4] it was 0.0484; in test [5], 0.654; in [6] it was 1.33; in [7] it was 0.0616. Also, the composite z-score in [8] was 0.817; in [9], 0.145; in test [10], 1.16. For the same molecule, the composite Z-score in test [2] was 0.0873 (inactive).

For the molecule `[N-]=[N+]=NCc1ccccc1C[C@]1(C(=O)NCC(O)CO)N=C(c2ccc(OCCCO)cc2)O[C@H]1c1ccccc1CN=[N+]=[N-]` (stereo not given in full), the composite z-score is 0.801 in test [1]; 0.303 in test [3]; -0.108 in test [4]; 0.404 in test [5]; 3.05 in test [6]; 0.137 in test [7]. Moreover, the composite z-score was 1.12 in test [8], -0.86 in test [9] and 1.11 in test [10]. Also, the composite Z-score in test [2] is 0.496 (inactive).

Regarding `COCCOC(=O)N1C(=O)[C@@]2(c3cc(C#CC4=CCCCC4)ccc31)[C@H](c1ccccc1OCCO)N1[C@H](c3ccccc3)[C@H](c3ccccc3)OC(=O)[C@H]1[C@@H]2C(=O)N1CCc2cc(OC)c(OC)cc2C1`, the composite z-score is -0.157 in test [1]; -0.406 in [3]; -0.255 in test [4]; 0.426 in test [5]; 0.641 in [6]; 0.379 in test [7]. Besides, the composite z-score came to 1.3 in [8], 0.774 in test [9] and 0.856 in [10]. Also, in test [2], the composite Z-score was 0.0781 (inactive).

For `O=C1O[C@@H](c2ccccc2)[C@@H](c2ccccc2)N2[C@@H](c3ccccc3OCCO)[C@]3(C(=O)Nc4ccc(C#CCCO)cc43)[C@@H](C(=O)Nc3nc4ccccc4s3)[C@H]12`, the composite z-score in test [1] is 0.792; in [3], 0.302; in [4], 0.0203; in test [5], 0.428; in test [6] it was 1.28; in [7] it was 1.33. Also, the composite z-score was found to be 1.31 in test [8], 0.529 in test [9] and 1.14 in [10]. In [2], the composite Z-score was 0.229 (inactive).

Regarding `CC(C)CNC(=O)[C@@H]1c2ccccc2C(=O)N(Cc2cc(F)cc(C(F)(F)F)c2)[C@H]1c1ccc(CO)cc1`, the composite z-score in test [1] is 0.382; in test [3], 0.0628; in test [4], -0.0486; in test [5] it was 0.411; in test [6], 1.07; in test [7], 0.333. Further, the composite z-score in test [8] is 0.603; in test [9], -0.182; in [10], 0.0535. Further, the composite Z-score in test [2] is -0.161 (inactive).

For the origin of these results see PubChem BioAssay.
